The whole screen tested about 39,000 compounds, of which about 3,300 (8.5%) were called active. Many of the other results were omitted from the sample, so actives are more common in it than they were.

This assay deals with HepG2. Put plainly: cytotoxicity call (relative viability < 0.9). The settings on record: 10 µM.
Consider `COCC#Cc1cnc2c(c1)C(=O)N([C@H](C)CO)C[C@H](C)[C@@H](CN(C)C(=O)Nc1ccc(OC)cc1)O2`, for which the cytotoxicity call was “inactive”.
The entry for `COc1ccc(NC(=O)Nc2ccc3c(c2)C(=O)N([C@H](C)CO)C[C@@H](C)[C@@H](CN(C)C(=O)Nc2ccc(C(F)(F)F)cc2)O3)cc1` is “inactive”; for `Cc1cn([C@H]2C[C@H](O)[C@@H](CO)O2)c(=O)[nH]c1=O` it is “inactive”; for `COc1ccc(CN(C)C[C@H]2Oc3ccc(NC(=O)Nc4ccc(C(F)(F)F)cc4)cc3CC(=O)N([C@@H](C)CO)C[C@H]2C)cc1` it is “active”.
The entry for `COc1ccc(CN(C)C[C@@H]2OCCCC[C@@H](C)Oc3ccc(NC(=O)Nc4ccc5c(c4)OCO5)cc3C(=O)N([C@H](C)CO)C[C@H]2C)cc1` is “inactive”; for `C[C@H]1COC(=O)[C@@H](Cc2ccc(F)cc2)CC=CC[C@@H](CC(=O)N[C@H](CO)Cc2ccccc2)C(=O)N1` it is “inactive”.
For the molecule `C[C@@H]1CN([C@H](C)CO)C(=O)c2cc(C#CC3(O)CCCC3)cnc2O[C@H]1CN(C)S(=O)(=O)c1cccc(F)c1`, the cytotoxicity call was “inactive”.
For `C[C@H]1CCCCO[C@H](CN(C)C(=O)c2ccccc2)[C@@H](C)CN([C@@H](C)CO)C(=O)c2cc(NS(=O)(=O)c3ccc(Cl)cc3)ccc2O1`, the cytotoxicity call was “inactive”.
`C[C@@H]1CCCCO[C@@H](CN(C)C(=O)c2ccncc2)[C@@H](C)CN([C@@H](C)CO)C(=O)c2cc(NC(=O)C3CCCCC3)ccc2O1`: the cytotoxicity call is “inactive”.
For `CC(C)NC(=O)Nc1cccc2c1O[C@H](CN(C)S(=O)(=O)c1ccc(F)cc1)[C@@H](C)CN([C@H](C)CO)C2=O`, the cytotoxicity call was “inactive”.
The value for `C[C@@H]1CCCCO[C@@H](CN(C)CC2CCCCC2)[C@@H](C)CN([C@H](C)CO)C(=O)c2cc(NC(=O)Nc3ccccc3)ccc2O1` was “active”.
The value for `CCCNC(=O)C[C@@H]1CC[C@H]2[C@@H](COC[C@@H](O)CN2S(=O)(=O)c2ccc(Oc3ccccc3)cc2)O1` was “inactive”; that for `COc1ccc(S(=O)(=O)Nc2ccc3c(c2)CC(=O)N([C@H](C)CO)C[C@H](C)[C@@H](CN(C)Cc2ccc(Cl)c(Cl)c2)O3)cc1` was “inactive”.
For `Cc1noc(C)c1S(=O)(=O)N(C)C[C@H]1OCCCC[C@@H](C)Oc2ccc(NC(=O)Nc3ccccc3)cc2C(=O)N([C@@H](C)CO)C[C@@H]1C`, the cytotoxicity call is “active”.
In the case of `C[C@@H]1CN([C@H](C)CO)C(=O)c2cc(-c3cccnc3)cnc2O[C@@H]1CN(C)Cc1ccc(Oc2ccccc2)cc1`, the cytotoxicity call is “inactive”.
The value for `COc1cc2c(cc1OC)C1Cc3ccc(OC)c(OC)c3CN1CC2` (configuration not stated) was “inactive”; that for `CCn1c(N)nc2c1c(=O)[nH]c(=O)n2C` was “inactive”; that for `C[C@@H]1CCCCO[C@@H](CN(C)C(=O)Nc2ccc(F)cc2)[C@H](C)CN([C@H](C)CO)C(=O)c2cc(NC(=O)Cc3ccccc3)ccc2O1` was “inactive”.
Turning to `COc1ccc(S(=O)(=O)N(C)C[C@@H]2OCCCC[C@@H](C)Oc3ccc(NC(=O)CCCCCC(=O)Nc4ccccc4N)cc3C(=O)N([C@H](C)CO)C[C@@H]2C)cc1`, the cytotoxicity call was “inactive”.
The value for `COc1ccccc1-c1ccc2c(c1)O[C@@H](CN(C)C(=O)c1ccncc1)[C@H](C)CN([C@@H](C)CO)S2(=O)=O` was “inactive”; that for `C[C@H](CO)N1C[C@H](C)[C@@H](CN(C)C(=O)c2ccccn2)Oc2cc(C#Cc3ccccc3)ccc2S1(=O)=O` was “inactive”.
Take `OCc1cn(-c2ccccc2)nn1`: the cytotoxicity call is “inactive”.
With `C[C@H](CO)N1C[C@H](C)[C@H](CN(C)Cc2ccc(Oc3ccccc3)cc2)Oc2ncc(-c3cccnc3)cc2C1=O`, the cytotoxicity call was “inactive”.
The value for `C[C@@H]1CCCCO[C@@H](CN(C)C(=O)Nc2ccccc2)[C@@H](C)CN([C@H](C)CO)C(=O)c2cc(NS(=O)(=O)c3cccs3)ccc2O1` was “inactive”.
The entry for `CO[C@@H]1CN(C)C(=O)c2cc(NC(=O)NC3CCCCC3)ccc2OC[C@H](C)N(CCc2ccccc2)C[C@H]1C` is “active”; for `C[C@@H]1CN([C@H](C)CO)C(=O)c2cc(NC(=O)Nc3ccc4c(c3)OCO4)ccc2O[C@@H]1CN(C)Cc1ccc(C(F)(F)F)cc1` it is “active”; for `C[C@@H]1CN([C@H](C)CO)C(=O)c2cc(NS(=O)(=O)c3ccc(Cl)cc3)ccc2O[C@@H](C)CCCCO[C@H]1CN(C)C(=O)Nc1ccccc1` it is “inactive”.
The value for `CO[C@@H]1CN(C)C(=O)c2cc(NC(=O)c3ccc(F)cc3)ccc2OC[C@H](C)N(C(=O)CN(C)C)C[C@@H]1C` was “inactive”; that for `CNC[C@H]1Oc2c(NS(=O)(=O)c3cn(C)cn3)cccc2C(=O)N([C@@H](C)CO)C[C@@H]1C` was “inactive”.
Turning to `C[C@@H]1CN([C@H](C)CO)C(=O)c2cc(NC(=O)C3CCCCC3)ccc2O[C@@H](C)CCCCO[C@H]1CN(C)Cc1ccc(C(F)(F)F)cc1`, the cytotoxicity call is “inactive”.
`COCC#Cc1cnc2c(c1)C(=O)N([C@@H](C)CO)C[C@H](C)[C@@H](CN(C)C(=O)c1cnccn1)O2`: the cytotoxicity call was “inactive”.
The value for `COc1ccc2c3c([nH]c2c1)[C@H](CO)N(C[C@]13CN(CCc2ccccc2)C1)C(=O)CN1CCOCC1` was “inactive”; that for `Cc1n[nH]c(NCc2ccco2)nc1=O` was “inactive”.
The value for `C#Cc1ccc([C@@H]2C=C(C(=O)N3CCN(Cc4ccc5c(c4)OCO5)CC3)O[C@H](OCC)[C@H]2CCCO)cc1` was “inactive”.
The entry for `CC(C)NC(=O)N(C)C[C@@H]1OCCCC[C@@H](C)Oc2ccc(NC(=O)C3CCCCC3)cc2C(=O)N([C@H](C)CO)C[C@@H]1C` is “inactive”.
For the molecule `C[C@@H]1CN([C@@H](C)CO)C(=O)c2cc(NC(=O)Nc3ccc(F)cc3)ccc2O[C@@H](C)CCCCO[C@H]1CN(C)C(=O)CCCN(C)C`, the cytotoxicity call was “inactive”.
The entry for `CCCN1CCC2(CC1)NC(=O)N(CC(=O)N1CCN(C(=O)OCC)CC1)C2=O` is “inactive”.
As to `O=c1cc(-c2cccc(O)c2)oc2ccc(O)cc12`, the cytotoxicity call is “inactive”.
For the molecule `C[C@H](CO)N1C[C@H](C)[C@@H](CN(C)CC2CC2)OCCCC[C@H](C)Oc2ccc(NC(=O)Nc3ccc4c(c3)OCO4)cc2C1=O`, the cytotoxicity call is “inactive”.
The value for `NC(Cc1cc(I)c(Oc2ccc(O)c(I)c2)c(I)c1)C(=O)O` (configuration not stated) was “inactive”.
The entry for `COc1ccc(S(=O)(=O)N(C)C[C@@H]2Oc3ccc(NS(=O)(=O)c4ccccc4)cc3CC(=O)N([C@@H](C)CO)C[C@H]2C)cc1` is “active”; for `C[C@H](CO)N1C[C@H](C)[C@H](CN(C)Cc2cccc(F)c2)OCc2ccccc2-c2c(n(C)c3ccccc23)C1=O` it is “active”; for `COc1ccc(NC(=O)N(C)C[C@H]2OCCCC[C@H](C)Oc3ccc(NC(=O)Nc4cccc5ccccc45)cc3C(=O)N([C@@H](C)CO)C[C@H]2C)cc1` it is “inactive”.
The entry for `Cc1ccc(S(=O)(=O)Nc2ccc3c(c2)CC(=O)N([C@H](C)CO)C[C@@H](C)[C@@H](CN(C)Cc2ccc(C(F)(F)F)cc2)O3)cc1` is “active”; for `CCCN(C)C[C@H]1OCCCC[C@@H](C)Oc2ccc(NC(=O)NC3CCCCC3)cc2C(=O)N([C@@H](C)CO)C[C@H]1C` it is “inactive”.
`C[C@H]1CN([C@@H](C)CO)C(=O)c2cc(NS(=O)(=O)c3ccccc3)ccc2O[C@H]1CN(C)Cc1ccc(-c2ccccc2)cc1`: the cytotoxicity call is “inactive”.
The entry for `CC1(C)C[C@H](c2nc(-c3ccccc3)cs2)CCS1` is “active”.
The value for `C[C@H](CO)N1C[C@H](C)[C@H](CN(C)C(=O)Nc2ccc(C(F)(F)F)cc2)Oc2c(NC(=O)Nc3ccccc3)cccc2C1=O` was “inactive”; that for `COc1ccc(NC(=O)N(C)C[C@H]2OCCCC[C@H](C)Oc3ccc(NC(=O)C4CCCCC4)cc3C(=O)N([C@H](C)CO)C[C@H]2C)cc1` was “inactive”; that for `C[C@@H]1CN([C@@H](C)CO)C(=O)Cc2cc(NC(=O)Nc3ccc(C(F)(F)F)cc3)ccc2O[C@@H]1CN(C)S(=O)(=O)c1ccc(Cl)cc1` was “active”.
Turning to `C=C1CCC2C(C)(CO)C(O)CCC2(C)C1CC=C1C(=O)OCC1O` (configuration not stated), the cytotoxicity call is “active”.
The entry for `C[C@@H]1O[C@@H](O[C@H]2[C@H](O[C@H]3[C@H](O)[C@@H](C(=O)O)O[C@@H](O[C@H]4CC[C@]5(C)[C@H]6CC[C@]78OC[C@@]9(CCC(C)(C)C[C@@H]97)[C@H](O)C[C@@]8(C)[C@]6(C)CC[C@H]5C4(C)C)[C@@H]3OC3O[C@H](CO)[C@@H](O)[C@H](O)[C@H]3O)O[C@H](CO)[C@H](O)[C@@H]2O)[C@H](O)[C@H](O)[C@H]1O` (some centres not stated) is “active”; for `CCS(=O)(=O)NCC[C@H]1CC[C@H](NC(=O)C2CCOCC2)[C@@H](CO)O1` it is “inactive”.
Regarding `COc1ccc(S(=O)(=O)N(C)C[C@@H]2Oc3ccc(NC(=O)CCN4CCOCC4)cc3C(=O)N([C@H](C)CO)C[C@@H]2C)cc1`, the cytotoxicity call is “inactive”.
In the case of `CCSC1=C(C#N)C(=O)N[C@@H](CO)S1`, the cytotoxicity call is “inactive”.
The value for `C[C@H]1CCCCO[C@@H](CN(C)C(=O)C2CCCCC2)[C@@H](C)CN([C@@H](C)CO)C(=O)c2cc(NC(=O)Nc3ccc(C(F)(F)F)cc3)ccc2O1` was “active”.
The value for `COc1ccc(NC(=O)Nc2ccc3c(c2)C(=O)N([C@H](C)CO)C[C@H](C)[C@@H](CN(C)Cc2ccc(Oc4ccccc4)cc2)O3)cc1` was “active”.
The value for `CC(C)CC#Cc1ccc2c(c1)O[C@H](CN(C)S(=O)(=O)c1ccc(F)cc1)[C@@H](C)CN([C@@H](C)CO)S2(=O)=O` was “inactive”; that for `CC(C)Cn1cnc2ccccc21` was “inactive”.
`C[C@H]1CCCCO[C@H](CN(C)C(=O)Nc2ccc(C(F)(F)F)cc2)[C@@H](C)CN([C@@H](C)CO)C(=O)c2cc(N(C)C)ccc2O1`: the cytotoxicity call was “inactive”.
Take `COCCNC(=O)C[C@@H]1CC[C@H]2[C@@H](COC[C@H](O)CN2S(=O)(=O)c2ccccc2F)O1`: the cytotoxicity call was “inactive”.
The value for `Cc1ccc(S(=O)(=O)N(C)C[C@@H]2Oc3c(NC(=O)Nc4cccc5ccccc45)cccc3C(=O)N([C@H](C)CO)C[C@H]2C)cc1` was “inactive”; that for `COC(=O)Nc1nc2cc(C(=O)c3cccs3)ccc2[nH]1` was “inactive”; that for `O=[N+]([O-])c1cncn1CCN1CCOCC1` was “inactive”.
In the case of `O=C(N/N=C/c1ccc(B(O)O)cc1)c1ccccc1O`, the cytotoxicity call is “inactive”.
The value for `C[C@@H]1CN([C@@H](C)CO)C(=O)Cc2cc(NC(=O)Nc3ccc(C(F)(F)F)cc3)ccc2O[C@@H]1CN(C)Cc1ccc(Cl)c(Cl)c1` was “active”; that for `Cc1noc(C)c1NC(=O)N(C)C[C@@H]1OCCCC[C@H](C)Oc2ccc(NC(=O)CCC(F)(F)F)cc2C(=O)N([C@@H](C)CO)C[C@H]1C` was “inactive”.

For the origin of these results see the antibiotic and cytotoxicity screens of Wong et al. (2023).
